Test results reported in PubChem BioAssay (NCI).
This is part of a sample that, as a whole, favours compounds with a hit. Of some 83,000 tested, about 20% had one in any assay.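 How to read the values: 0–100, growth inhibition (40 = 60% inhibited); 0, no net growth; -100 to 0, cell death (-40 = 40% of starting cells died; -100 = all dead).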 Unmarked numbers belong to inactive results. Active and inactive are the calls of the source. Rule for the calls: active = growth percent below 10; inactive = the rest.

What follows are compounds tested on MDA-MB-468 breast (assay: NCI-60 one-dose screen, 48 h (100 = growth as untreated, 0 = no growth, -100 = all killed)). Settings: 10 µM unless noted.
For `C/C(Nc1ccc(Cl)c(Cl)c1)=C1\CCOC1=O`, the growth was 70.5%. `CC1(C)c2[nH]c3ccccc3c2C[C@]2(C)[C@H]3C(=O)C=C4[C@@H]5C[C@@](C)(C(N)=O)CC[C@]5(C)CC[C@@]4(C)[C@]3(C)CC[C@@H]12` was tested, and the growth was 56.4%. For `COc1ccccc1N(C(C)=O)C1=C(Cl)C(=O)c2ccccc2C1=O`, the growth was -92.8% (active). With `COC(=O)/C(CCC=C(C)C)=C1\[C@@H](OC(C)=O)C[C@@]2(C)[C@H]1C[C@@H](O)[C@H]1[C@@]3(C)CC[C@H](NCCCNCCCCNCCCN)[C@@H](C)[C@@H]3CC[C@@]12C` the growth was 78.5%. Work on `COc1ccc(C2OCC(C)(C)CO2)cc1OC` yielded a growth of 92.4%. In the case of `COc1cc(NC(C)CCCNC(=O)CCC(=O)NCCCNCCCCCCCCCCNCCCNC(=O)CCC(=O)NCCCC(C)Nc2cc(OC)cc3cccnc23)c2ncccc2c1` (stereo unspecified), the growth is reported as -0.701% [8 µM] (active). Work on `COc1ccc(-c2nnc(SCC(=O)Nc3ccc(C(=O)/C=C/c4ccccc4)cc3)o2)cc1OC` yielded a growth of 91.1%. `CCN(CC)CCCNc1nccc2ccc(Cl)cc12` gave a growth of 97.5%. `CCOC(=O)c1c(C)nc2ccccc2c1/C=C/c1ccc(F)cc1` was tested, and the growth was -2.47% (active). For `N=C(N)N=Nc1ccc(O)cc1`, the growth was 88% [100 µM]. Compound `CS(=O)(=O)Nc1ccc(C(=O)NC(C(=O)NO)c2ccc(-c3cccc(F)c3)cc2)cc1` (stereo unspecified) has a growth of 95%.
